# Measurements taken from PubChem BioAssay (Tox21).
# Where “and” joins values, the source holds several entries; their conditions need not be identical. Identical values can stand only once. Results filed as inconclusive are left out. Entries that show only a call come without a potency. Some compounds were tested as several samples or in several runs, with calls that do not always agree. Calls of active or inactive are those of the source. Unless noted, calls come from the whole dose curve; as a rule, active = well fitted curve in the direction sought with a large enough effect in the repeat runs; inconclusive = weak or mixed curves; inactive = no such curve, though single readings can be large; an effect the other way counts as inactive or inconclusive.
# Tests used:
# [1] = molecular target: Progesterone receptor (Homo sapiens) (UniProt P06401); experiment: qHTS assay to identify small molecule agonists of the progesterone receptor (PR) signaling pathway (AID 1346784; calls by dose curve; note: nearly all actives have a fitted effect of over 30% in size)
# How it was run: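 Cells (PR-UAS-bla HEK 293T, GripTite) were plated in assay medium containing 2% charcoal-stripped FBS and incubated 6 hr. Test compounds in DMSO were added for 16 hr at 37C. FRET substrate was then loaded for 2 hr at room temperature before fluorescence reading.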
# [2] = qHTS assay to identify small molecule agonists of the progesterone receptor (PR) signaling pathway - cell viability counter screen (AID 1346799; calls by dose curve; note: nearly all actives have a fitted effect of over 45% in size; note: potency is the fitted concentration of half-maximal effect)
# How it was run: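 Cells (PR-UAS-bla HEK293T) are plated at 3,000/well in 2% charcoal-stripped FBS medium, rested 6 hr, dosed and incubated 16 hr at 37C. CellTiter-Glo is then added and luminescence measured after 30 min at room temperature.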
# [3] = qHTS assay to identify small molecule antagonists of the TGF-beta/Smad signaling pathway - cell viability counter screen (AID 1346824); note: nearly all actives have a fitted effect of over 50% in size; note: potency is the fitted concentration of half-maximal effect
# How it was run: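 SBE-bla HEK 293T cells, incubated overnight, then compound plus 0.25 ng/mL TGF-beta1 (stock added) for 5 hr at 37 C. Viability was read in the same wells by CellTiter-Glo luminescence after 30 min at room temperature.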
# [4] = qHTS assay to identify small molecule agonists of the TGF-beta/Smad signaling pathway - cell viability counter screen (AID 1346829); note: nearly all actives have a fitted effect of over 45% in size; note: potency is the fitted concentration of half-maximal effect
# How it was run: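 Tox21 qHTS format: SBE-bla HEK 293T cells treated with DMSO-dissolved compounds for 5 hr; CellTiter-Glo luminescence after 30 min at room temperature.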
# [5] = qHTS assay to identify small molecule agonists of the TGF-beta/Smad signaling pathway (AID 1346859; active = well fitted activation curve with a large enough effect in the signal ratio in the repeat runs, not every such curve was filed as active; the % refers to the signal ratio; note: potency is the fitted concentration of half-maximal effect; for activation: series mostly up to about 77 µM)
# How it was run: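 Reporter line: HEK 293T with stably integrated SBE-controlled beta-lactamase. Compound exposure lasts 5 hr at 37 C and 5% CO2; substrate loading follows for 2 hr at room temperature, with emission read at 460 and 530 nm.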
# [6] = molecular target: Thyrotropin-releasing hormone receptor (Homo sapiens) (UniProt P34981); experiment: qHTS assay to identify small molecule antagonists of the thyrotropin-releasing hormone receptor (TRHR) signaling pathway (AID 1346877; active = well fitted inhibition curve with a large enough effect in the repeat runs, not every such curve was filed as active; note: potency is the fitted concentration of half-maximal effect)
# How it was run: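 Antagonism is measured as suppression of the calcium response to 1 nM TRH in TRHR-HEK293 cells that have been dye-loaded for 2 h at 37 °C after overnight plating. Each compound is tested at 15 concentrations in triplicate.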
# [7] = molecular target: Thyrotropin-releasing hormone receptor (Homo sapiens) (UniProt P34981); experiment: qHTS assay to identify small molecule agonists of the thyrotropin-releasing hormone receptor (TRHR) signaling pathway (AID 1346891; calls by dose curve;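 note: HEK293 cells expressing TRHR with calcium dye readout; series mostly up to about 58 µM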)
# How it was run: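 Cells: TRHR-Hek293, seeded and incubated 18 h. Dye loading: 2 h at 37 °C. Compound added from DMSO stock by pin tool. Read-out: kinetic calcium fluorescence over 3 min.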
# [8] = Human pregnane X receptor (PXR) small molecule agonists, qHTS cell viability counter screen (AID 1346977); note: nearly all actives have a fitted effect of over 50% in size; note: potency is the fitted concentration of half-maximal effect
# How it was run: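 Cytotoxicity counter screen run in the same wells as the PXR luciferase assay, using PXR-Luc HepG2 cells in charcoal-stripped serum medium. Viability: CellTiter-Fluor fluorescence after 24hr compound treatment.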
# [9] = Caspase-3/7 induction in CHO-K1 cells by small molecules, qHTS cell viability counter screen (AID 1346979); note: nearly all actives have a fitted effect of over 35% in size; note: potency is the fitted concentration of half-maximal effect
# How it was run: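 Cytotoxicity counter screen run in parallel with the caspase-3/7 assay: CHO-K1 cells, 16hr compound treatment at 37C, then CellTiter-Fluor for 1hr before fluorescence reading.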
# [10] = molecular target: Nuclear receptor subfamily 1 group I member 2 (Homo sapiens) (UniProt O75469); experiment: Human pregnane X receptor (PXR) small molecule agonists, qHTS assay (AID 1346982); note: nearly all actives have a fitted effect of over 35% in size; note: potency is the fitted concentration of half-maximal effect
# How it was run: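 Cells: HepG2 stably carrying PXR-Luc. Medium held 5% charcoal-stripped FBS. Compounds in DMSO added after 5 hr plating, incubated 24 hr, then luminescence quantified with ONE-Glo.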
# [11] = Caspase-3/7 induction in HepG2 cells by small molecules, qHTS assay (AID 1346978); note: nearly all actives have a fitted effect of over 15% in size
# How it was run: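 Wild-type HepG2 cells, 2,000/well, settled 5 hr at 37 C and 5% CO2, then compound-treated for 17 hr; caspase-3/7 activity read by luminescent Caspase-Glo 3/7 after 30 min at room temperature.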
# [12] = Caspase-3/7 induction in CHO-K1 cells by small molecules, qHTS assay (AID 1346980); note: nearly all actives have a fitted effect of over 15% in size
# How it was run: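 Wild-type CHO-K1 cells exposed to compounds for 17hr at 37 C, 5% CO2. Caspase-3/7 activity then measured by Caspase-Glo 3/7 luminescence after 30min at room temperature.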
# [13] = Caspase-3/7 induction in HepG2 cells by small molecules, qHTS cell viability counter screen (AID 1346981); note: nearly all actives have a fitted effect of over 30% in size; note: potency is the fitted concentration of half-maximal effect
# How it was run: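 Cell viability is measured as a cytotoxicity counter screen alongside the Caspase-Glo 3/7 readout in identical wells. Wild-type HepG2 cells are treated with test compounds for 16 hr at 37 C before CellTiter-Fluor addition and a 1-hr incubation.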
# [14] = molecular target: Cytochrome P450 2C19 (Homo sapiens) (UniProt P33261); experiment: Cytochrome P450 Family 2 Subfamily C Member 19 (CYP2C19) small molecule antagonists: luciferase reporter qHTS assay (AID 1671197); note: nearly all actives have a fitted effect of over 65% in size; note: potency is the fitted concentration of half-maximal effect
# How it was run: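 Relative luminescence units recorded 20 min after the detection reagent stopped a 1 h, 37C CYP2C19 reaction on proluciferin substrate, which was started by NADPH regeneration following 10 min room-temperature compound preincubation; ketoconazole positive control.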
# [15] = qHTS assay to identify small molecule antagonists of the progesterone receptor (PR) signaling pathway - cell viability counter screen (AID 1346798); note: nearly all actives have a fitted effect of over 50% in size; note: potency is the fitted concentration of half-maximal effect
# How it was run: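 Counter screen for cytotoxicity: viability of PR-UAS-bla HEK293T cells was measured with CellTiter-Glo luminescence following 16 hr compound exposure in the presence of R5020.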
# [16] = molecular target: Nuclear receptor subfamily 1 group I member 2 (Rattus norvegicus) (UniProt Q9R1A7); experiment: Rat pregnane X receptor (rPXR) activation by small molecules, qHTS assay (AID 1346983); settings: rPXR luciferase reporter cells, One-Glo luminescence, 24 h; stronger effect = higher value; note: nearly all actives have a fitted effect of over 20% in size
# How it was run: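 Cell-based rPXR activation assay: rPXR cells, 2,000 per well, rested 5hr at 37 C, then exposed to compounds in DMSO for 24 hr at 37 C. Luciferase activity read by One-Glo luminescence after 30 min at room temperature.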
# [17] = molecular target: Nuclear receptor subfamily 1 group I member 2 (Homo sapiens) (UniProt O75469); experiment: CYP3A4 induction through human pregnane X receptor (PXR) by small molecules, qHTS assay (AID 1346984); note: nearly all actives have a fitted effect of over 40% in size
# How it was run: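 Quantitative HTS in DPX-2 cells, i.e. HepG2 transfected with PXR response element and CYP3A4-promoter luciferase. Compounds in DMSO incubated 24hr at 37C; then P450-Glo CYP3A4 substrate, 3uM final, 3hr; One-Glo luminescence.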
# [18] = molecular target: Nuclear receptor subfamily 1 group I member 2 (Homo sapiens) (UniProt O75469); experiment: Human pregnane X receptor (PXR) activation by small molecules, qHTS assay (AID 1346985); note: nearly all actives have a fitted effect of over 40% in size; note: potency is the fitted concentration of half-maximal effect
# How it was run: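 DPX-2 cells (HepG2 co-transfected with a PXR response element and a CYP3A4-promoter luciferase construct) were seeded at 2,000 per well, rested 5 hr at 37C, then exposed to DMSO-dissolved compounds for 24 hr. Activation was read as luciferase luminescence.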
# [19] = molecular target: Cytochrome P450 2D6 (Homo sapiens) (UniProt P10635); experiment: Cytochrome P450 Family 2 Subfamily D Member 6 (CYP2D6) small molecule antagonists: luciferase reporter qHTS assay (AID 1671196); note: nearly all actives have a fitted effect of over 50% in size; note: potency is the fitted concentration of half-maximal effect
# How it was run: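 Enzyme and proluciferin substrate were first combined with test chemical for 10 min at room temperature. Adding NADPH regeneration solution started a 1 h reaction, stopped with luciferin detection reagent and read by luminescence 20 min later.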
# [20] = molecular target: Progesterone receptor (Homo sapiens) (UniProt P06401); experiment: qHTS assay to identify small molecule antagonists of the progesterone receptor (PR) signaling pathway (AID 1346795; active = well fitted inhibition curve with a large enough effect in the signal ratio in the repeat runs, not every such curve was filed as active; the % refers to the signal ratio; note: potency is the fitted concentration of half-maximal effect)
# How it was run: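 Antagonist mode: compounds tested against 1 nM (final) promegestone stimulation in HEK293T cells expressing PR-UAS-bla reporter, 16 hr at 37C, 5% CO2; beta-lactamase activity detected via B/G FRET substrate after 2 hr at room temperature.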
# Sequence of Thyrotropin-releasing hormone receptor (Homo sapiens) (P34981 whole entry, looked up): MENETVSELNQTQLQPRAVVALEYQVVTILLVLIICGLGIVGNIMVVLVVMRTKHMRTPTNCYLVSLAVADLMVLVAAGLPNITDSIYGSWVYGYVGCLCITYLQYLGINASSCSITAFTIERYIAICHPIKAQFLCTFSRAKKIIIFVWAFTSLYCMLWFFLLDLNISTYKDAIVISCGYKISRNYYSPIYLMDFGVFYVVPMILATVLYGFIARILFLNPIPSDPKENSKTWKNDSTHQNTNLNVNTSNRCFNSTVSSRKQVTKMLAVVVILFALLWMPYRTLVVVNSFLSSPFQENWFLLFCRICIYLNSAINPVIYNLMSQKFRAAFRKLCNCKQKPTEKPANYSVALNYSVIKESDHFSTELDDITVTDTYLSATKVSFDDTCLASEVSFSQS
# Sequence of Nuclear receptor subfamily 1 group I member 2 (Homo sapiens) (O75469 whole entry, looked up): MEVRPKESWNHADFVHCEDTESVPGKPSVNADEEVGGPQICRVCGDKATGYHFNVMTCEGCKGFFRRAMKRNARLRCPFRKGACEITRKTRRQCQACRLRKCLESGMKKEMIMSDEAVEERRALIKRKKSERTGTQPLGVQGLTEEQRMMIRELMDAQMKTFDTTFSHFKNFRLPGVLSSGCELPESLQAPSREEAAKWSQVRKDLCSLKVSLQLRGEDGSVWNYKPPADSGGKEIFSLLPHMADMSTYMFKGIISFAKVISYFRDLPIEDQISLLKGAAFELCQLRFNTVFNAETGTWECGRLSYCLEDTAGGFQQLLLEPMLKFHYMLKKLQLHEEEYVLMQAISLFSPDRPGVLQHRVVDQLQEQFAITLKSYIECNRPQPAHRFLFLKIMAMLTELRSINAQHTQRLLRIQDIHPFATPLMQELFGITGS
# Sequence of Cytochrome P450 2C19 (Homo sapiens) (P33261 whole entry, looked up): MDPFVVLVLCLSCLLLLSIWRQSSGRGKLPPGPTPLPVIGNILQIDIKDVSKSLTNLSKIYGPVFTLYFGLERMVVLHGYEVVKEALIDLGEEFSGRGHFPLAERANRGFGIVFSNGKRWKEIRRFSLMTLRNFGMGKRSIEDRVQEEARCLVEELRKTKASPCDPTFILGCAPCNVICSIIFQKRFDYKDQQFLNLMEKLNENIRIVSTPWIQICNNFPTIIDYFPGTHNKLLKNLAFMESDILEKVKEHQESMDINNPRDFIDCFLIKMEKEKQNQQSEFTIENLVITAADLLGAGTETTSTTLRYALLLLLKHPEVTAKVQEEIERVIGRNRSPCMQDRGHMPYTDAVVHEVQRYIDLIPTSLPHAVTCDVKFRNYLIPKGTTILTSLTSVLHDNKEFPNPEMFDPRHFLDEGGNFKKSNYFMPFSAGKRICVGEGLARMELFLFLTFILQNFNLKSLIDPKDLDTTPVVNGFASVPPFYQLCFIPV
# Sequence of Progesterone receptor (Homo sapiens) (P06401 whole entry, looked up): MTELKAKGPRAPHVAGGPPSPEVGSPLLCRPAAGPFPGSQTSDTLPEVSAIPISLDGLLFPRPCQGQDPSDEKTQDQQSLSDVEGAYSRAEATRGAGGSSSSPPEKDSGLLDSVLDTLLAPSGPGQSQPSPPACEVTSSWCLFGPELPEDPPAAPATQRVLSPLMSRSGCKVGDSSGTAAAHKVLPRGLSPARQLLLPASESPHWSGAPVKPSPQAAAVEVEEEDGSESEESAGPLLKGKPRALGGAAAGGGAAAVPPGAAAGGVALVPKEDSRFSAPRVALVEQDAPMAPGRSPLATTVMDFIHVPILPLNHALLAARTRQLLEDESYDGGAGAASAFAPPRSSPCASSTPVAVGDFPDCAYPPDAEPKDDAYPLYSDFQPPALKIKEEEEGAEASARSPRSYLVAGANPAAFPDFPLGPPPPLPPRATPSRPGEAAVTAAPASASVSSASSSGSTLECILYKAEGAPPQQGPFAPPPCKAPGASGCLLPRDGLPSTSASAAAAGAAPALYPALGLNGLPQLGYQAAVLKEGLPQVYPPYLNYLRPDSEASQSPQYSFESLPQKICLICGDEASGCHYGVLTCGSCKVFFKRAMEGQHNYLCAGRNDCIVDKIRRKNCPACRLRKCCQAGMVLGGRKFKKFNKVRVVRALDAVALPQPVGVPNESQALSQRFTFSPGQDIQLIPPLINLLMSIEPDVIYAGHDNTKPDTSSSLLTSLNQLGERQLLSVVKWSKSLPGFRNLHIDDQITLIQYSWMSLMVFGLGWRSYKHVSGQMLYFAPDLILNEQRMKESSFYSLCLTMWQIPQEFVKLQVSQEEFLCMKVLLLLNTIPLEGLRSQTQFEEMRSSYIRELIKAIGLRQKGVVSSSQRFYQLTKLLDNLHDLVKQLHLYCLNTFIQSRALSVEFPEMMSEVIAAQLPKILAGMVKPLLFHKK
# Sequence of Cytochrome P450 2D6 (Homo sapiens) (P10635 whole entry, looked up): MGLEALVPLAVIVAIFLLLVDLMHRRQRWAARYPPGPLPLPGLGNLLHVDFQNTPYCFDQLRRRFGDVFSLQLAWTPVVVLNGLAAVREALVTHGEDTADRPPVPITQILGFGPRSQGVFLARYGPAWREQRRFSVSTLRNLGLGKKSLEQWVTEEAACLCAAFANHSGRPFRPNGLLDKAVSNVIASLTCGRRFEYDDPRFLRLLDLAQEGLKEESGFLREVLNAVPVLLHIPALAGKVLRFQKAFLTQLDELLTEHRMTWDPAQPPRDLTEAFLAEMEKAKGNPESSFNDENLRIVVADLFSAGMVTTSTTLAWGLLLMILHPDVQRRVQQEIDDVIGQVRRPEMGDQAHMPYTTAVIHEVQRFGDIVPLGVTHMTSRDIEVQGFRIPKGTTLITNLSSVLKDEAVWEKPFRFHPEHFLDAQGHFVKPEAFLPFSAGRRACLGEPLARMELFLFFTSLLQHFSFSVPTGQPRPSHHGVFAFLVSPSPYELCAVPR
# Sequence of Nuclear receptor subfamily 1 group I member 2 (Rattus norvegicus) (Q9R1A7 whole entry, looked up): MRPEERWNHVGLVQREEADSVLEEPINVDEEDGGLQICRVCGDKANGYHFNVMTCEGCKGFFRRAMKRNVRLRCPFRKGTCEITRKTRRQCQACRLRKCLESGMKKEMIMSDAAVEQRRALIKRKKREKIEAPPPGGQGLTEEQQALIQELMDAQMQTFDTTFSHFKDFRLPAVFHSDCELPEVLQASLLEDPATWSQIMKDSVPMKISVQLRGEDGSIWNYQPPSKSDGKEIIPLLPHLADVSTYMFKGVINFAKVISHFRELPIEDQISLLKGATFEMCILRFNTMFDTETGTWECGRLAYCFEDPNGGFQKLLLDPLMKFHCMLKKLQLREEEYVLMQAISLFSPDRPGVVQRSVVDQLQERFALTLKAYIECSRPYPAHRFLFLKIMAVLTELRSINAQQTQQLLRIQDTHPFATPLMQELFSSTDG
SMILES,Potency [1],Potency [2],Potency [3],Potency [4],Potency [5],Potency [6],outcome [7],Potency [8],Potency [9],Potency [10],Potency [11],Potency [12],Potency [13],Potency [14],Potency [15],max activation [16],Potency [17],Potency [18],Potency [19],Potency [20]
OCCN1CCN(CCCN2c3ccccc3Sc3ccc(C(F)(F)F)cc32)CC1,inactive,10.6 µM (active),inactive,inactive,inactive,inactive,inactive,33.5 µM (active),29.8 µM (active),inactive,,,,,,,,,,
CC1(C)CCC[C@]2(C)[C@H]3CC(=O)O[C@]3(C)CC[C@@H]12,inactive,inactive,inactive,inactive,,inactive,inactive,inactive,inactive,30.6 µM (active),inactive,inactive,inactive,39.9 µM (active),,,,,,
CCCCCCCCCCCCCCCC[N+](C)(C)CC,inactive,68.8 µM (active),43.8 µM (active),55.1 µM (active) and 26.8 µM (active),,30.2 µM (active) and inactive,inactive,54.6 µM (active),,inactive,inactive,inactive,61.3 µM (active),inactive,68.8 µM (active),-22.3% (inactive),inactive,inactive,566 nM (active) and 871 nM (active),
O=C(O)c1cc(N=Nc2ccc([N+](=O)[O-])cc2)ccc1O,inactive,,inactive,inactive,,inactive,inactive,53.5 µM (active),47.7 µM (active),0.301 µM (active),,inactive,53.5 µM (active),39.2 µM (active),,,,,69.7 µM (active),
O=S(=O)(O)c1ccc(Nc2nc(Nc3ccc(/C=C/c4ccc(Nc5nc(Nc6ccc(S(=O)(=O)O)cc6)nc(N(CCO)CCO)n5)cc4S(=O)(=O)O)c(S(=O)(=O)O)c3)nc(N(CCO)CCO)n2)cc1,,inactive,inactive,inactive,33.1 µM (active),inactive,inactive,inactive,inactive,inactive,inactive,inactive,,inactive,inactive,,,,inactive,
C#C[C@]1(OC(C)=O)CC[C@H]2[C@@H]3CCC4=C/C(=N/O)CC[C@@H]4[C@H]3CC[C@@]21CC,,,inactive,inactive,inactive,inactive,inactive,,,29.8 µM (active),inactive,inactive,inactive,,,,inactive,7.94 µM (active),27.5 µM (active),29.8 µM (active)
O=S(=O)(O)c1ccccc1/C=C/c1ccc(-c2ccc(/C=C/c3ccccc3S(=O)(=O)O)cc2)cc1,,inactive,inactive,,44.3 µM (active),inactive,inactive,,,inactive,inactive,inactive,inactive,inactive,inactive,,,,inactive,
